{"source": "PubChem BioAssay (NCATS)", "note": "Results filed as inconclusive are left out. Unmarked numbers belong to inactive results. Calls of active or inactive are those of the source. Calls come from the whole dose curve; as a rule, active = well fitted cell-killing curve with a large enough effect; inconclusive = small, poorly fitted or top-dose-only effect; inactive = no such curve, though single readings can be large or run the other way. Numbered stars: 1 amine (or outer) side, 2 acyl side, 3 side chain; on linkers, the order of the positions; unused ones are H or OH. Bridge positions count the residues as written; N and C are the ends. Square brackets hold non-standard residues; d marks the D form. Peptide text beside a SMILES is read from it. I, II: the chains in the order shown. Actinocin(9to1) = Cc1c2oc3c(C)ccc(C(=O)[*:1])c3nc-2c(C(=O)[*:2])c(N)c1=O; NMeV = CN[C@H](C(=O)O)C(C)C; Sar = CNCC(=O)O", "data": [{"assay": "qHTS of pediatric cancer cell lines to identify multiple opportunities for drug repurposing: Primary screen for Saos-2 cells (AID 1347097); note: nearly all actives have a fitted effect of over 40% in size; note: potency is the fitted concentration of half-maximal effect; for activity change, negative = cytotoxic: % is set by controls: 0 for no effect and ±100 for the full control effect", "conditions": "Saos-2 viability, CellTiter-Glo ATP luminescence, 48 h; series mostly up to 46 µM; activity change, negative = cytotoxic: at the top concentration", "from_the_text": "Drug repurposing or repositioning has been offered as a strategy for drug development in oncology programs. This approach has special potential for childhood cancers and other rare or orphan diseases, where the expected return on new drug development has been a disincentive to pharmaceuticals. […] In this project we exploit the poly-pharmacology of drugs to discover new indications via phenotypic screening of a panel of 19 well-characterized cell lines derived from solid tumors seen in children and adolescents. The goal is to identify approved drugs with previously unrecognized anticancer properties that has the potential to reveal new mechanisms and biological processes involved in carcinogenesis or drug resistance. We employed a titration-based paradigm (quantitative high-throughput screening or qHTS), where all compounds were tested at multiple concentrations for their effect on cell viability. Concentration-response curves (CRCs) were derived directly from the primary screen, and both potency and efficacy values were used to identify compounds with robust bioactivity profiles. We screened the NIH Chemical Genomics Center (NCGC) Pharmaceutical Collection (NPC) and Mechanism Interrogation Plate (MIPE) small molecule collections of approved and investigational compounds against these cell lines; and measured metabolically active cells after 48 hours of compound treatment as a proxy for cell viability. […] Assay Submitter: Nathalia J. Martinez, National Center for Advancing Translational Sciences, National Institutes of Health, Rockville, MD, USA; email: natalia.martinez@nih.gov Shen, M et al. Quantitative high-throughput phenotypic screening of pediatric cancer cell lines identifies multiple opportunities for drug repurposing. Oncotarget 2017 Dec 19;9(4):4758-4772. PMID 29435139.\nThe cells were obtained from University of North Carolina (UNC), Pediatric Preclinical Testing Program (PPT), and Coriell Institute (CI). qHTS cell viability assay: Cells were assayed in growth media at a density of 500-1,000 cells/well. Five microliters of cells were dispensed into 1,536-well, white, solid-bottom, TC-treated plates (Greiner Bio One) using a multidrop dispenser and incubated at 37 degrees C, 5% CO2, under a humidified atmosphere for 5 hours. Twenty-three nanoliters of compounds and controls (neutral control DMSO or positive control bortezomib at final concentration of 2.3 µM) were subsequently transferred by Kalypsys pintool. For primary screens, the MIPE collection was tested at 11-point dilutions (final concentrations range from 0.78 nM to 46 µM) and the NPC collection at 8-point dilutions (final concentrations range from 0.59 nM to 46 µM). Compounds tested in follow-up screens were assayed at 11-point dilutions. Cells were incubated for 48 hours, followed by addition of 3 µL of CellTiter-Glo (Promega). After a 15 min incubation at room temperature, samples were analyzed for luminescence intensity using a ViewLux High-throughput CCD imager equipped with clear filters.", "values": [{"compound": "Oc1ccc(O)cc1", "activity change, negative = cytotoxic": "13%"}, {"compound": "OC[C@H]1O[C@H](O[C@]2(CCl)O[C@H](CCl)[C@@H](O)[C@@H]2O)[C@H](O)[C@@H](O)[C@H]1Cl", "activity change, negative = cytotoxic": "-19.8%"}, {"compound": "Cc1onc(-c2c(Cl)cccc2Cl)c1C(=O)N[C@@H]1C(=O)N2[C@@H]1SC(C)(C)[C@@H]2C(=O)O", "activity change, negative = cytotoxic": "-21.9%"}, {"compound": "O=C(COc1ccc(Cl)cc1)N1CCN(Cc2ccc3c(c2)OCO3)CC1", "activity change, negative = cytotoxic": "-16.3%"}, {"compound": "O=S1(=O)c2cccc3cccc(c23)N1CCCN1CCN(c2ccc(F)cc2)CC1", "activity change, negative = cytotoxic": "-25.2%"}, {"compound": "NCCCC[C@H](N[C@@H](CCc1ccccc1)C(=O)O)C(=O)N1CCC[C@H]1C(=O)O", "activity change, negative = cytotoxic": "34.8%"}, {"compound": "CCCCOc1ccc(OCCCN2CCOCC2)cc1", "activity change, negative = cytotoxic": "-20.8%"}, {"compound": "Cc1c(C(C)C)c(=O)n(-c2ccccc2)n1C", "activity change, negative = cytotoxic": "-29.7%"}, {"compound": "c1ccc(CNCCNCc2ccccc2)cc1", "activity change, negative = cytotoxic": "1.46%"}, {"compound": "CN(C)CCOc1ccccc1Cc1ccccc1", "activity change, negative = cytotoxic": "-11.3%"}, {"compound": "COc1ccc(/C=C/C(=O)c2ccc(OC)cc2OC)cc1", "Potency": "10.6 µM (active)"}, {"compound": "CCCCCCCCCCCCCCCCOP(=O)([O-])OCC[N+](C)(C)C", "activity change, negative = cytotoxic": "8.73%"}, {"compound": "COc1cc2c(cc1OC)C(=O)C(CC1CCN(Cc3ccccc3)CC1)C2", "note": "(stereo not given)", "activity change, negative = cytotoxic": "-27.3%"}, {"compound": "CCCCOc1cc(C(=O)NCCN(CC)CC)c2ccccc2n1", "activity change, negative = cytotoxic": "-26.4%"}, {"compound": "CC(C)n1nc(-c2cc3cc(O)ccc3[nH]2)c2c(N)ncnc21", "Potency": "4.22 µM (active)"}, {"compound": "Cc1nc2n(c(=O)c1CCN1CCC(c3noc4cc(F)ccc34)CC1)CCC[C@H]2O", "activity change, negative = cytotoxic": "-0.598% [at 16.1 µM]"}, {"compound": "CCOC(=O)c1cccc(N)c1", "activity change, negative = cytotoxic": "-6.76%"}, {"compound": "CC(C)(Oc1ccc(Cl)cc1)C(=O)O", "activity change, negative = cytotoxic": "7.85%"}, {"compound": "Nc1nc2ncc(CNc3ccc(C(=O)N[C@@H](CCC(=O)O)C(=O)O)cc3)nc2c(=O)[nH]1", "activity change, negative = cytotoxic": "-2.17%"}, {"compound": "Cc1c2oc3c(C)ccc(C(=O)N[C@@H]4C(=O)N[C@H](C(C)C)C(=O)N5CCC[C@H]5C(=O)N(C)CC(=O)N(C)[C@@H](C(C)C)C(=O)O[C@@H]4C)c3nc-2c(C(=O)N[C@@H]2C(=O)N[C@H](C(C)C)C(=O)N3CCC[C@H]3C(=O)N(C)CC(=O)N(C)[C@@H](C(C)C)C(=O)O[C@@H]2C)c(N)c1=O", "note": "(I: T[dV]P[Sar][NMeV] / II: T[dV]P[Sar][NMeV]; ester I:1-I:C, II:1-II:C; linker I:N-II:N via Actinocin(9to1))", "Potency": "0.0841 µM (active)"}, {"compound": "COc1cccc2c1C(=O)c1c(O)c3c(c(O)c1C2=O)C[C@@](O)(C(=O)CO)C[C@@H]3O[C@H]1C[C@H](N)[C@H](O)[C@H](C)O1", "Potency": "13.3 µM (active)"}, {"compound": "COc1ccc(OC)c(C(O)CNC(=O)CN)c1", "note": "(stereo not given)", "activity change, negative = cytotoxic": "36.9%"}, {"compound": "CCCC(=O)O[C@]1(C(=O)CO)CC[C@H]2[C@@H]3CCC4=CC(=O)CC[C@]4(C)[C@H]3[C@@H](O)C[C@@]21C", "activity change, negative = cytotoxic": "0.119%"}, {"compound": "Cc1ncc(CSSCc2cnc(C)c(O)c2CO)c(CO)c1O", "activity change, negative = cytotoxic": "-0.69%"}, {"compound": "CC[N+](CC)(CCNC(=O)C(=O)NCC[N+](CC)(CC)Cc1ccccc1Cl)Cc1ccccc1Cl", "activity change, negative = cytotoxic": "26.6%"}, {"compound": "NC(=O)c1cc[n+](CC2=C(C(=O)[O-])N3C(=O)[C@@H](NC(=O)Cc4cccs4)[C@H]3SC2)cc1", "activity change, negative = cytotoxic": "-2.6%"}, {"compound": "CC(=O)Oc1ccc(C(c2ccc(OC(C)=O)cc2)c2ccccn2)cc1", "activity change, negative = cytotoxic": "-14.8%"}, {"compound": "COCc1c(C(C)C)nc(C(C)C)c(/C=C/[C@@H](O)C[C@@H](O)CC(=O)O)c1-c1ccc(F)cc1", "Potency": "0.106 µM (active)"}, {"compound": "COc1c2occc2c(OC)c2c(=O)cc(C)oc12", "activity change, negative = cytotoxic": "-2.1%"}, {"compound": "COc1cc(/C=C/C(=O)O[C@H]2CC[C@]34C[C@]35CC[C@]3(C)[C@@H]([C@H](C)CCC=C(C)C)CC[C@@]3(C)[C@@H]5CC[C@H]4C2(C)C)ccc1O", "activity change, negative = cytotoxic": "-0.128%"}, {"compound": "COC(=O)CCc1ccc(OCC(O)CNC(C)C)cc1", "note": "(stereo not given)", "activity change, negative = cytotoxic": "-17%"}, {"compound": "Oc1c(I)cc(Cl)c2cccnc12", "Potency": "21.1 µM (active)"}, {"compound": "CN(C)CC/C=C1/c2ccccc2COc2ccc(CC(=O)O)cc21", "activity change, negative = cytotoxic": "-2.31%"}, {"compound": "O=c1[nH]c(=O)n([C@H]2C[C@H](O)[C@@H](CO)O2)cc1C(F)(F)F", "activity change, negative = cytotoxic": "4.84%"}, {"compound": "C#C[C@]1(O)CC[C@H]2[C@@H]3CCC4=CC(=O)CC[C@@H]4[C@H]3CC[C@@]21C", "activity change, negative = cytotoxic": "-10.6%"}, {"compound": "O=C1c2ccccc2C(=O)C1c1ccccc1", "activity change, negative = cytotoxic": "0.454%"}, {"compound": "CN=C(NC#N)Nc1ccc(C2=NNC(=O)CC2C)cc1", "note": "(stereo not given)", "activity change, negative = cytotoxic": "-8.67%"}, {"compound": "CCC(C(=O)OCCN(CC)CC)c1ccccc1", "note": "(stereo not given)", "activity change, negative = cytotoxic": "-15.6%"}, {"compound": "CCCCS(=O)(=O)N[C@@H](Cc1ccc(OCCCCC2CCNCC2)cc1)C(=O)O", "activity change, negative = cytotoxic": "-0.994%"}, {"compound": "COc1cc(C(=S)N2CCOCC2)cc(OC)c1OC", "activity change, negative = cytotoxic": "19.4%"}]}]}
